SMN2 splice up = SMN2 splice variant enhancement. HEK293 SMN2-luciferase splicing reporter, luminescence, 30-36 h. AID 1458. 210,000 tested, 2.8% active. Potency, µM (highest dose often 46.1 µM), without a hit: at the highest dose activity change, positive = activation, hits mostly activators; further: % of control where 0% means no effect; nearly all actives have a fitted effect of over 55% in size
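HEK293 cells carry an SMN2 […]–luciferase reporter in which exon 7 inclusion puts luciferase in frame. Cells were plated 10-12 h before compound addition, then incubated 30-36 h at 37C. ONE-Glo luminescence was read; sodium butyrate at 4.5 mM final served as control.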
FLuc counter = firefly luciferase modulation, counter-screen for miR-21 project | P08659 | purified FLuc, Km substrates, luminescence inhibition | Potency, µM (series often up to 57.5 µM), for inactives: at the highest dose activity change, negative = inhibition, most hits filed as inhibitors | 360,000 tested, 6.9% active;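 further: plate controls were vehicle for no effect and reference inhibitor for full effect; nearly all actives have a fitted effect of over 55% in size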
Target sequence (P08659 whole entry, looked up): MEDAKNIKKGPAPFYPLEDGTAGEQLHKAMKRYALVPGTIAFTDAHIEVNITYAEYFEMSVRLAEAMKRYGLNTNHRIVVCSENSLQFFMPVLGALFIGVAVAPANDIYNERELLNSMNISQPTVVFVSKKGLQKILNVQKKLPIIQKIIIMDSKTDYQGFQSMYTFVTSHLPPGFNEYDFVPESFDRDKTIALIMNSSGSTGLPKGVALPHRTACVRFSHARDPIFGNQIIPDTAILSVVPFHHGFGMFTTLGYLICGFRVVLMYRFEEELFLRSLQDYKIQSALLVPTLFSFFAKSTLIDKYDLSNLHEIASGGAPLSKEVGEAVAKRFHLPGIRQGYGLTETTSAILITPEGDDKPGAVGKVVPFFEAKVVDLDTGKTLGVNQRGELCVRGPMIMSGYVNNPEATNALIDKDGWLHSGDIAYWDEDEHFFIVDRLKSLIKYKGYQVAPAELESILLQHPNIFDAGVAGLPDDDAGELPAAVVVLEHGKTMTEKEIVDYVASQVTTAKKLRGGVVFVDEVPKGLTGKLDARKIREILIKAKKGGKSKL
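Purified P. pyralis luciferase, 10 nM final, with Km-level 10 uM D-luciferin and 10 uM ATP in 50 mM Tris acetate pH 7.5, 10 mM Mg acetate, 0.01% Tween-20, 0.05% BSA; 6-point qHTS titration about 60 µM downward; luminescence read.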
NPC1 promoter act = activators of NPC1 promoter; Huh7 NPC1 promoter luciferase reporter, 24 h; Potency, µM (titrated, usually from 9.22 µM), for the others: at the top dose activation, hits mostly activators; 320,000 tested, 2.4% active; further: % of control where 0% means no effect; nearly all actives have a fitted effect of over 60% in size
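Quantitative HTS used a cell-based reporter: Huh7 cells stably bearing the NPC1 promoter upstream of luciferase were treated with compounds for 24 h, and promoter activation was read as luminescence.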
Rab9 promoter act = Rab9 promoter activation. Huh7 Rab9 promoter-luciferase reporter, luminescence, 24 h. Potency, µM (doses to about 9.22 µM), without a hit: at the highest dose activation, negative = inhibition, actives largely listed as activators. 320,000 tested, 2.8% active. AID 485297; further: % of control where 0% means no effect; nearly all actives have a fitted effect of over 60% in size
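Rab9 promoter-driven luciferase in stably transfected Huh7 cells; 1500 cells/well rested 2 h, exposed to compound in DMSO for 24 h at 37 °C, 5% CO2. Luminescence read 10 min after adding luciferase reagent at ambient temperature.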
ELG1 genotoxic = inducers of genotoxicity in HEK293T ELG1-luciferase cells. HEK293T ELG1-luciferase reporter, luminescence, 16 h. Potency, µM (highest dose often 46 µM), for the others: at the top dose activity change, positive = activation, actives largely listed as activators. 330,000 tested, 1.3% active. AID 504466; further: % of control where 0% means no effect; nearly all actives have a fitted effect of over 60% in size
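Genotoxicity was scored as increased ELG1-luciferase reporter signal, measured by ONE-Glo luminescence (30 min, room temperature). Compound or vehicle exposure of the HEK293T reporter cells lasted 16 hr at 37°C.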
Starred values were filed as active, the others as inactive; [ ] = another dose, or the depositor's remark. Rows were chosen to be rich in hits. Some 7.4% of all compounds tested hit in one or more screens of this group. The call rests on the fitted dose curve; in most records, active means well fitted curve in the direction sought with a large enough effect; inconclusive means small, poorly fitted or top-dose-only effect, or another doubt; inactive means no such curve, though single readings can be large; an effect the other way counts as inactive or inconclusive. Potency means the concentration at half of the fitted maximal effect.

`N#Cc1c(C(F)(F)F)cc(=O)n2c1[nH]c1ccccc12` gave FLuc counter 27µM*, NPC1 promoter act 0%, Rab9 promoter act 2% and ELG1 genotoxic -6%.
`Nc1nnc(/C=C/c2ccccc2Cl)s1` gave FLuc counter 6.7µM*, NPC1 promoter act inconclusive, Rab9 promoter act 3.5µM* and ELG1 genotoxic inconclusive.
Screening C=CCOC(=O)C(=O)/C=C/c1csc2ccccc12 returned FLuc counter 27µM*, NPC1 promoter act -1%, Rab9 promoter act 1% and ELG1 genotoxic inconclusive.
COc1cccc2sc(Nc3nc(-c4ccccn4)cs3)nc12 was read as FLuc counter 12µM*, NPC1 promoter act 21%, Rab9 promoter act inconclusive and ELG1 genotoxic 9%.
Screening Clc1cccc(-c2nc(-c3ccccn3)no2)c1 returned SMN2 splice up 0.71µM*, FLuc counter 0.34µM*, NPC1 promoter act 0.32µM*, Rab9 promoter act 0.1µM* and ELG1 genotoxic inconclusive.
For CCC(=O)Nc1cc2nn(-c3ccccc3)nc2cc1Cl the results were SMN2 splice up 0.89µM*, FLuc counter 0.67µM*, NPC1 promoter act 0.32µM*, Rab9 promoter act 0.28µM* and ELG1 genotoxic 0.52µM*.
For CC(=O)Oc1ccc2c(=O)oc(-c3ccccc3C)nc2c1 the results were FLuc counter 19µM*, NPC1 promoter act -2%, Rab9 promoter act 0% and ELG1 genotoxic 0%.
For O=[N+]([O-])c1cc(Br)c(OCc2nnc(-c3ccccc3)o2)c(Br)c1 the results were SMN2 splice up -9%, FLuc counter inconclusive, NPC1 promoter act 0%, Rab9 promoter act 3% and ELG1 genotoxic -7%.
For CC1(c2ccc(OC(F)F)cc2)NC(=O)N(CC(=O)Nc2ccccc2)C1=O (stereo not drawn) the results were FLuc counter -8%, NPC1 promoter act -3%, Rab9 promoter act 3% and ELG1 genotoxic 8%.
`N/C(=N\OC(=O)Cc1ccccc1)c1ccccc1Cl` gave SMN2 splice up 9%, FLuc counter inconclusive, NPC1 promoter act 13%, Rab9 promoter act 26% and ELG1 genotoxic 10%.
`C=CCOC(=O)c1c(C)nc2cc3c(cc2c1C)OCO3` gave SMN2 splice up inconclusive, FLuc counter 17µM*, NPC1 promoter act 19%, Rab9 promoter act 24% and ELG1 genotoxic 7%.
Screening CCc1nnc2c(N3CCN(c4cc(Cl)ccc4C)CC3)nc3ccccc3n12 returned FLuc counter -1%.
COc1cccc(C2CC(=O)Nc3c2c(=O)[nH]c2nc4ccccc4n32)c1 (stereo not drawn) was read as SMN2 splice up 0% and FLuc counter -15%.
For CCCN(CCC)CCNC(=O)C1CCCN(S(=O)(=O)c2cccc3nsnc23)C1 (stereo not drawn) the results were SMN2 splice up -20% and FLuc counter 1%.
O=C(Nc1ccccc1)N(Cc1c[nH]c2ccccc12)C1CCCCCC1 was read as SMN2 splice up 3% and FLuc counter -6%.
`Cc1ccc(C)c(NC(=O)Cn2c(=O)n(-c3ccccc3C)c(=O)c3c2c2cc(C)ccc2n3C)c1` gave FLuc counter -4%.
Cc1nc(-c2coc3cc(OCC(=O)O)ccc3c2=O)cs1 was read as SMN2 splice up -6%, FLuc counter 1.9µM*, NPC1 promoter act -5%, Rab9 promoter act -10% and ELG1 genotoxic -9%.
`CN(C)C(=O)c1ccc(-c2nccc(NCc3cccnc3)n2)cc1` gave SMN2 splice up -3%.
`CCC(Oc1ccccc1)C(=O)Nc1cc(-c2ccccc2F)nn1-c1ccccc1` (stereo not drawn) gave FLuc counter -9%.
Screening COc1cc(OC)cc(C(=O)Nc2ccc3nc(N4CCC(C)CC4)cc(C)c3c2)c1 returned SMN2 splice up -11% and FLuc counter -9%.
Screening Cc1cccnc1NC(=S)NC(=O)c1oc2ccccc2c1C returned FLuc counter 19µM*, NPC1 promoter act 1.8µM*, Rab9 promoter act 3.2µM* and ELG1 genotoxic inconclusive.
`C=CCCCCCCCCCCCC(O)CC(O)CO` (stereo not drawn) (tested in a mixture with another compound) gave SMN2 splice up -4%.
`COc1ccc(/C=C/c2ccncc2)cc1OC` gave SMN2 splice up 10µM*, FLuc counter inconclusive, NPC1 promoter act 0%, Rab9 promoter act 4% and ELG1 genotoxic 23µM*.
`COCCCN=C1NN=C(c2cc(C)n(Cc3ccccc3Cl)c2C)CS1` gave SMN2 splice up inconclusive, FLuc counter 12µM*, NPC1 promoter act -4%, Rab9 promoter act 23% and ELG1 genotoxic inconclusive.
Screening CCC(=O)Oc1ccc(C(=O)Nc2ccc3c(c2)OCO3)cc1 returned SMN2 splice up 16µM*, FLuc counter 5.4µM*, NPC1 promoter act 2.2µM*, Rab9 promoter act 4.5µM* and ELG1 genotoxic inconclusive.
O=C1/C(=C/c2ccc(O)c(O)c2)SC(=S)N1Nc1ccccc1 was read as FLuc counter 19µM*, NPC1 promoter act -21%, Rab9 promoter act -7% and ELG1 genotoxic -8%.
For O=C(Nc1nccs1)c1ncc(Cl)c(Cl)c1Cl the results were FLuc counter 13µM*, NPC1 promoter act 0%, Rab9 promoter act 5% and ELG1 genotoxic -14%.
`CC(C)(C)c1ccc(Oc2ccc(NC(=O)C3CC=CCC3C(=O)O)cc2)cc1` (stereo not drawn) gave SMN2 splice up 16µM*, FLuc counter 27µM*, NPC1 promoter act 2%, Rab9 promoter act -8% and ELG1 genotoxic -1%.
For COc1ccccc1OCC(=O)Nc1cc(NC(=O)COc2ccccc2OC)cc(C(=O)O)c1 the results were FLuc counter -13%, NPC1 promoter act 1%, Rab9 promoter act 4% and ELG1 genotoxic 11%.
Screening Fc1ccc(N2CCN(c3nc4ccccc4c4nc(-c5ccccc5)nn34)CC2)cc1 returned SMN2 splice up -4% and FLuc counter 1%.
For Cn1/c(=N/N=C/c2ccc(N3CCOCC3)cc2)sc2ccccc21 the results were SMN2 splice up 26%, FLuc counter 3µM*, NPC1 promoter act inconclusive, Rab9 promoter act 30% and ELG1 genotoxic 13%.
For COc1ccc(C(=O)/C=C/Nc2cc(C)ccn2)cc1 the results were FLuc counter 0.48µM*, NPC1 promoter act 0.4µM*, Rab9 promoter act 0.32µM* and ELG1 genotoxic inconclusive.
Screening Cc1ccc2nc(-c3ccncc3)c(Nc3ccccc3)n2c1 returned SMN2 splice up 18µM*, FLuc counter 0%, NPC1 promoter act -1%, Rab9 promoter act 0% and ELG1 genotoxic -1%.
O=C(CSc1nnc(-c2cccs2)n1Cc1ccco1)Nc1ccc2c(c1)OCO2 was read as SMN2 splice up -20%, FLuc counter 1%, NPC1 promoter act -1%, Rab9 promoter act -2% and ELG1 genotoxic -5%.

Assay outcomes: PubChem, National Center for Advancing Translational Sciences (NCATS)
